High-throughput results: PubChem, several laboratories
CYP2C9 inh – blockers of cytochrome P450 2C9 activity – biochemical, luminescence, ADME assay, primary screen; P11712; CYP2C9 Supersomes, luciferin-H conversion; inhibition, % at 5 µM; actives 20% (n = 96,000); AID 777, 2007;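 active = blocking of liver enzyme CYP2C9 beyond about 50% at 5 µM, limit read from the data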
CYP2C19 inh – blockers of cytochrome P450 2C19 activity – biochemical, luminescence, ADME assay, primary screen; inhibition, % at 5 µM; P33261; CYP2C19 Supersomes, luciferin-H EGE luminescence, 30 min; AID 778, 2007; actives 21% (n = 96,000);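 active = CYP2C19 inhibition above a set limit at 5 µM in the primary screen, cut at about 50% in these data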
Target sequence (P33261 whole entry, looked up): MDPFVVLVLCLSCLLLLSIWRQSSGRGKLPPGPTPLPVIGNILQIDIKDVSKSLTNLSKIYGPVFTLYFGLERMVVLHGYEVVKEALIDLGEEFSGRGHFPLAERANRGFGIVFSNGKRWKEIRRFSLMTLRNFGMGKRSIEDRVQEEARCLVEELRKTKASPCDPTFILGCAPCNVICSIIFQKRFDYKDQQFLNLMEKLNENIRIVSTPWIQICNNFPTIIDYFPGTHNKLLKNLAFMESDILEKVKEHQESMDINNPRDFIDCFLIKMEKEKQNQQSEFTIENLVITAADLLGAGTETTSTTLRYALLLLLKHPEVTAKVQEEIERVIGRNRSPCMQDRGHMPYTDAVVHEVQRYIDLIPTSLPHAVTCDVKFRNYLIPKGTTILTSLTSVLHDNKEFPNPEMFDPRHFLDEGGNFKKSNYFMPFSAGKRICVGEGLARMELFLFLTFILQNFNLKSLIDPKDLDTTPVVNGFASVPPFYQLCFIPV
sEH activator – soluble epoxide hydrolase activators, primary screen, biochemical, human sEH; actives 0.04% (n = 91,000); purified human sEH enzymatic activity, activator screen; activation, % at 2 µM; Bifunctional epoxide hydrolase 2 (Homo sapiens), P34913; in the data active = activation above about 37%
CYP2C19 act – human CYP2C19 activators, primary screen, biochemical, luminescence. Cytochrome P450 2C19 (Homo sapiens), P33261. recombinant CYP2C19, luciferin-H EGE luminescence; stronger effect = higher value; 0 = fully inhibited enzyme, 1 = untreated enzyme. activation factor at 5 µM. 96,000 tested, under 10 active;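 active = activation factor of at least 2 at 5 µM in the primary screen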
sEH inh – soluble epoxide hydrolase inhibitors, primary screen, biochemical, human sEH. Bifunctional epoxide hydrolase 2 (Homo sapiens), P34913. recombinant human sEH enzymatic activity assay. inhibition, % at 2 µM. actives 0.34% (n = 91,000). AID 707, 2007; in the data active = inhibition above about 80%
CYP2C9 activ – human CYP2C9 activators, primary screen, biochemical, luminescence. Cytochrome P450 2C9 (Homo sapiens), P11712. recombinant CYP2C9, luciferin-H conversion; stronger effect = higher value; factor 1 = untreated enzyme, 0 = blocked. activation factor at 5 µM. actives 1.4% (n = 96,000). AID 1024, 2008;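 active = activation factor of 2 or more for CYP2C9 at a 5 µM dose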
Of the large screens only hits and unclear results are named; the others gave an inactive call. Compounds with a hit are over-represented: about 27% of the library has one in this group of screens.

C=CCn1c(N)c(C(=O)OC(C)CC)c2nc3ccccc3nc21 (stereo unspecified)	CYP2C9 inh 83, CYP2C19 inh 56
Cc1cc2ccc(C)c(C)c2nc1SCC#N	none
O=C(NCc1ccc2c(c1)OCO2)c1ccc(C2SCC(=O)N2Cc2ccco2)cc1 (stereo unspecified)	CYP2C9 inh 98, CYP2C19 inh 67
Cc1ccc(O)c(-c2cc(-c3ccccc3F)[nH]n2)c1	none
CCC(=O)Nc1cc(-c2nn(C)c(=O)c3ccccc23)ccc1N1CCOCC1	CYP2C9 inh 62
Cc1nn(C(C)(C)C)c(OC(=O)c2cccs2)c1S(=O)(=O)c1ccccc1	CYP2C9 inh 87
COc1ccc(S(=O)(=O)N2CCN(Cc3ccc(Cl)cc3)CC2)cc1	CYP2C19 inh 63
COc1ccc(F)c(C2C(C#N)=C(N)Oc3n[nH]c(C(C)(C)C)c32)c1 (stereo unspecified)	CYP2C19 inh 70
O=C(NCCCN1CCOCC1)c1cc2ccccc2o1	none
COc1ccc(CC(=O)Nc2c3c(nn2-c2cccc(C)c2C)CS(=O)C3)cc1 (stereo unspecified)	CYP2C19 inh 94
Cc1ccc(Cn2c(NCCc3ccccc3)nc3c2c(=O)n(C)c(=O)n3C)cc1	none
c1c2c(cc3sc(N4CCOCC4)nc13)OCCO2	CYP2C19 inh 87
CCOC(=O)C1C(=O)N(C(=O)c2cncc(Br)c2)CC1c1ccccc1 (stereo unspecified)	CYP2C19 inh 83.7 (no result: sEH activator, sEH inh)
CCOC(=O)N1CCN(C(=O)CSc2cc(C)nc3c(-c4ccccc4OC)c(C)nn23)CC1	none
COc1cc(C)c(S(=O)(=O)N2CCN(C)CC2)cc1C	CYP2C19 inh 62
COC(=O)C1CCN(C(c2cccs2)c2sc3nc(C)nn3c2O)CC1 (stereo unspecified)	none (no result: sEH activator, sEH inh)
COc1ccc(-c2cnc(N)nc2-c2ccc(OC)cc2O)cc1	none
O=S(=O)(NC1CCCCC1)c1ccc(-c2csnn2)s1	CYP2C9 inh 61, CYP2C19 inh 100
CCc1ccccc1NC(=O)N1C2CCCC1CC(NC(C)=O)C2 (stereo unspecified)	none
Nc1nnc(SCc2cc3c(cc2Cl)OCO3)s1	CYP2C19 inh 70
CCCCN(Cc1cc2ccccc2[nH]c1=O)C(=O)c1ccccn1	none
CCOC(=O)c1c(NC(=O)CSc2nc(C)cc(C)c2C#N)sc(C(C)=O)c1C	none
CC(C)CCNC(=O)c1ccc2c(c1)N(Cc1ccccc1)C(=O)CS2=O (stereo unspecified)	CYP2C9 inh 50.3 (no result: sEH activator, sEH inh)
O=C(c1ccccc1C(=O)N1CCN(c2ccc(F)cc2)CC1)N1CCN(c2ccc(F)cc2)CC1	CYP2C9 inh 88, CYP2C19 inh 54
Cc1nn(-c2ccccc2)c2sc(C(=O)OCN3C(=O)c4ccccc4C3=O)cc12	none (no result: sEH activator, sEH inh)
CCn1c(SCC(=O)Nc2nnc(C)s2)nnc1-c1ccncc1	none
N#Cc1c(NC(=O)CSc2n[nH]c(N)n2)oc(-c2ccccc2)c1-c1ccccc1	CYP2C9 inh 51
CSc1ccc(CNc2ccc(C)c(C)c2)cc1	CYP2C19 inh 98.3
CN1C(=O)C(CC(=O)Nc2ccc(F)cc2)N(CCCc2ccccc2)C1=S (stereo unspecified)	CYP2C9 inh 89, CYP2C19 inh 60
COCCCN(Cc1ccccn1)S(=O)(=O)Cc1ccccc1	none (no result: CYP2C9 inh, CYP2C19 inh, CYP2C19 act, CYP2C9 activ)
COc1ccc(N2Cc3cccc(C(=O)NC(C)CCc4ccco4)c3C2=O)cc1 (stereo unspecified)	CYP2C9 inh 92.5, CYP2C19 inh 85.0
O=C(Nc1ccccc1)ON=C1c2ccccc2-c2ccccc21	CYP2C9 inh 72
CCCn1nnc(NC(=O)c2cccc(OCc3ccccc3)c2)n1	CYP2C9 inh 61
O=C(COC(=O)c1ccncc1)Nc1cc(Cl)c(Cl)cc1Cl	CYP2C9 inh 88, CYP2C19 inh 98
CCCCNC(=O)c1sc(=S)n2c1[nH]c(=O)c1ccccc12	CYP2C9 inh 93.6
CCC(c1nnnn1CCc1ccccc1)N(Cc1ccco1)Cc1cc2cc(C)cc(C)c2[nH]c1=O (stereo unspecified)	none
CC(C)c1nnc(NC(=O)c2sc3ccccc3c2Cl)s1	none
Cc1cc(C(=O)CN2C(=O)NC3(CCCc4ccccc43)C2=O)c(C)n1Cc1ccccc1 (stereo unspecified)	CYP2C9 inh 70.6, CYP2C19 inh 56.3
CCOC(=O)c1c(CN2CCCCC2)oc2ccc(O)cc12	none
Cc1ccc(-c2nnc(SCC(=O)N3CCOCC3)nc2-c2ccc(C)cc2)cc1	none
Cc1ccc(OCCSc2nnc(-c3cccs3)n2C)cc1	none (no result: CYP2C9 inh, CYP2C19 inh, CYP2C19 act, CYP2C9 activ)
O=C(Nc1cc(C(F)(F)F)ccc1N1CCOCC1)c1n[nH]c(=O)c2ccccc12	none
